This note sets out measurements from ChEMBL document CHEMBL3988442, “University of Dundee, Small-Polar-MMV Screening Library” (2021).

SMILES strings stand for the structures. Out of some 48,000 compounds screened, about 13,000 (27%) showed an effect of 50% or more. Some of the results follow.

The subject of this experiment is Wolbachia pipientis. Nature of the experiment: Anti-Wolbachia Cell-Based Screen. It is filed as functional. More on the design: scale not given: in the data most compounds retested in dose-response had high values. Particulars: 5 µM.
For the compound `CN(c1ccc(CNC(=O)c2ccc(O)nc2)cc1)C1CCCCC1`, the “Percent Effect” value is 6.661%. As to `COc1ccccc1CCNC(=O)N1CCC(n2cncn2)CC1`, the “Percent Effect” value worked out at 106.2%. For the compound `COc1ccc(CC(=O)N(C)c2cccnc2N(C)C)c(Cl)c1`, the “Percent Effect” value was determined as 3.868%. For `COC(=O)CN(Cc1ccccc1C)C(=O)CCCNC(=O)C1CC1`, the “Percent Effect” value is -13.3%. To `CC(C)c1ccc(C(=O)O)cc1S(=O)(=O)Nc1ccc(=O)n(C)c1` belongs -9.9%; to `CSCC[C@@H](CO)n1ccnc1-c1nccn1C`, -1.218%.

Regarding `CC(C)NC(=O)[C@]12COC[C@H]1CN(Cc1cnn(C)c1)C2`, the “Percent Effect” value is recorded as 82.27%.

As to `CCc1nc(CCNC(=O)C2CC2)sc1C`, the “Percent Effect” value is listed as -12.51%.

For the compound `CSCC(CCO)NC(=O)Nc1cc(Br)ccc1C` (stereo not drawn), the “Percent Effect” value is given as 9.066%. Take `O=C(O)C(F)(F)F.O=C1CCC2(CCCN(Cc3ccccc3F)C2)N1CC1CC1` (stereo not drawn): the “Percent Effect” value is listed as -58.45%.

Consider `O=C(Nc1ccccn1)NC1CCN(c2ccccc2OC(F)F)C1` (stereo not drawn), for which the “Percent Effect” value is given as -25.38%. Consider `CC(C)N(C)Cc1nnc2n1CCCN(c1ncccn1)C2.O=C(O)C(F)(F)F`, for which the “Percent Effect” value was found to be 99.37%. In the case of `Cn1ncc2c1CCCC2NCc1cnc(-c2ccccc2)nc1` (stereo not drawn), the “Percent Effect” value is listed as -0.06204%. On to `Cc1nn(C)c(C)c1C1COCCN1c1ncnc2sccc12` (stereo not drawn), for which the “Percent Effect” value amounted to -13.78%. For the compound `Cc1cnc(C)c(-c2cccc(-c3ccn(CCN4CCCC4)n3)c2)n1`, the “Percent Effect” value is 7.439%. Take `CCN(C(=O)CNC1CCc2ncnn2C1)C1=CCCCC1` (stereo not drawn): the “Percent Effect” value is recorded as -6.833%. `CN(CC(=O)N1CCCC1Cn1cccn1)C1CC1` (stereo not drawn): the “Percent Effect” value is on record as -6.628%. The value for `Cc1noc(C)c1CNC(=O)N1CCC(C(O)c2ccccc2)CC1` (stereo not drawn) was -2.263%; that for `Cc1cc(F)ccc1NCC(=O)NCC(F)(F)F` was 8.632%; that for `CCn1ccnc1CN1CCN(c2nc(C)cc(OC)n2)CC1` was -15.82%.

Regarding `CCN(CC1CCCO1)C(=O)Nc1cc(C(N)=O)ccc1OC` (stereo not drawn), the “Percent Effect” value was determined as 103.2%.

With `Cc1ccc(Oc2nccnc2C2CCN(C(=O)C(C)(C)N)CC2)cc1`, the “Percent Effect” value is reported as 108.2%.

Consider `c1ccc2oc(N3CCn4c(nnc4C4CC4)C3)nc2c1`, for which the “Percent Effect” value is -3.429%.

`CCn1ncnc1C(C)NC(=O)CC1CCN(C(C)C)CC1` (stereo not drawn): the “Percent Effect” value was -18.67%.

As to `Cc1cc(N2CCOC(c3ccc(C(N)=O)cn3)C2)ncn1` (stereo not drawn), the “Percent Effect” value worked out at 105.9%. As for `CC1CCCCN1C(=O)c1nc2c(n1C(C)C)CCN(C(=O)C1CC1)C2` (stereo not drawn), the “Percent Effect” value is recorded as -21.18%. As to `CC(C)CC(=O)N1CC(=O)N(CCc2ccccc2)CC(O)C1` (stereo not drawn), the “Percent Effect” value was determined as 118.7%. For the compound `Cc1ccc(C(=O)NCC(O)c2ccc(F)c(F)c2)c(=O)[nH]1` (stereo not drawn), the “Percent Effect” value is recorded as -52.3%.

Consider `COCC1CN(C(=O)N2CCCC2)Cc2cnn(CC3CCCC3)c21` (stereo not drawn), for which the “Percent Effect” value is 9.026%.

Turning to `CCc1ocnc1C(=O)N1CCC(C2CCN(c3ncccn3)CC2)C1` (stereo not drawn), the “Percent Effect” value came out at -3.497%.

In the case of `O=C(O)C(F)(F)F.O=C(O)C(F)(F)F.c1cc(CN2CCCC3(COCCN(Cc4c[nH]nn4)C3)C2)cs1` (stereo not drawn), the “Percent Effect” value is -3.228%. As to `COc1cccc2c1ccn2CC(=O)Nc1nc[nH]n1`, the “Percent Effect” value is given as 91.25%. The value for `CCOCc1nc2c(c(N(C)Cc3nonc3C)n1)CCNCC2` was 2.534%; that for `CS(=O)(=O)c1ccc(CN2CCCCC2c2ccc(F)cc2)cc1` (stereo not drawn) was 14.88%.

Consider `Cc1ccc(N2CC[C@H](O)[C@@H]2Cc2cnn(C)c2)nn1`, for which the “Percent Effect” value was determined as 105.5%. To `COc1ccc2c(c1)ncn2C[C@]1(O)CCCN2CCCC[C@@H]21` belongs 108.1%; to `Cc1cc(CN2CCN(C(=O)C3(C#N)CCCC3)CC2)on1`, -5.531%; to `CCOc1ccccc1CCN1Cc2ncccc2C1=O`, 5.291%. Take `CC(C)NC(=O)O[C@H]1COCCN(c2nc3ccccc3s2)C1`: the “Percent Effect” value is 11.5%. `COC(=O)CC1CN(Cc2ccn(-c3ccc(F)cc3)n2)CCO1` (stereo not drawn): the “Percent Effect” value was -16.13%.

As for `CC(C)CCN1CCN(C(=O)c2cccnc2-n2cncn2)CC1`, the “Percent Effect” value is recorded as 7.327%. For the compound `O=C(CSc1nncs1)N1CCN(Cc2ccc(Cl)s2)CC1`, the “Percent Effect” value is given as -21%. Take `CCC1CCC(NCCN2CCOCC2)CC1` (stereo not drawn): the “Percent Effect” value was -1.764%. The value for `CNc1cc(C2CCCN2Cc2ccccc2C(=O)O)ccn1` (stereo not drawn) was -9.621%; that for `Cc1nc(C(NS(=O)(=O)N(C)C)c2ccccc2F)no1` (stereo not drawn) was -14.73%; that for `CCOc1ccc(C(C)Nc2ncnc3c2CCNC3)cc1OCC` (stereo not drawn) was -5.441%. Take `CN(C)C(C(=O)N1CCC(N2CCSCC2)CC1)c1ccccc1F` (stereo not drawn): the “Percent Effect” value was determined as 11.01%. For the compound `C[C@@H]1CN(C(=O)c2ccccc2F)C[C@]12CCN(CCN(C)C)C2=O`, the “Percent Effect” value is recorded as 90.27%. The value for `CN(CCc1ccccn1)C(=O)C(c1cccnc1)N1CCOCC1` (stereo not drawn) was 2.073%; that for `Cc1nn(C(C)C)c(C)c1S(=O)(=O)Nc1ccc(C(=O)O)cc1` was -3.585%. To `CCOc1ccccc1-n1c(C2CC(=O)N(C)C2)n[nH]c1=O` (stereo not drawn) belongs 114.8%; to `Cc1cccc(NC2CCN(C(=O)Nc3ccncc3)CC2)n1`, 110.6%; to `CCc1cnc(C)nc1NC(C)C(=O)Nc1cc(F)ccc1C` (stereo not drawn), -2.868%. To `FC(F)(F)c1ccnc(N2CCCCCC2)c1` belongs 6.382%.

`CCC(CO)N(Cc1ccsc1)Cc1ccccc1C(=O)O` (stereo not drawn): the “Percent Effect” value was 6.266%. To `CC(C)OCCSCc1nnc(-c2cccc(F)c2)o1` belongs -1.35%; to `O=C(NCC1CCOCC1)[C@@H]1C[C@@H]2CCN(Cc3ccco3)C[C@H]2O1.O=C(O)C(F)(F)F`, -3.417%. The value for `CCc1nnc(NCc2cccc(OC)c2OC)o1` was 1.756%. As to `CC(C)NC(=O)c1nnn(-c2cccc(C(F)(F)F)c2)c1C1CC1`, the “Percent Effect” value was 8.497%.

Regarding `O=C(CC1CCN(c2ncnc3cccc(F)c23)CC1)N1CCCC1`, the “Percent Effect” value is listed as 7.525%. As to `CCOCCCNCc1cc(O)c2cc(C)ccc2n1`, the “Percent Effect” value worked out at -26.14%. To `Cc1nc(SCC(=O)Nc2ccc(C(N)=O)cc2)c(C#N)c(C)c1C` belongs 108.9%; to `COc1cccc(CN(C)Cc2cccc(C#N)c2)c1OC`, -9.148%.
